The panel holds about 83,000 compounds, 20% with a hit somewhere; the sample as a whole holds those more often.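 Assay: single dose, 48 h. Readout: percent growth (0 = no net growth; negative = cell death). Active: <10.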 Values without a mark were called inactive. Calls of active or inactive are those of the source.

Among the test systems are HCT-15 colon; HT29 colon; SNB-75 CNS; SNB-19 CNS; U251 CNS; PC-3 prostate; SK-MEL-5 melanoma; UACC-62 melanoma; LOX IMVI melanoma; SK-MEL-28 melanoma; SK-MEL-2 melanoma; EKVX NSCLC; SN12C renal; UO-31 renal; TK-10 renal; ACHN renal; A498 renal; CCRF-CEM leukemia; MOLT-4 leukemia; CAKI-1 renal.
Holding throughout (experiment): NCI-60 one-dose screen, 48 h (100 = growth as untreated, 0 = no growth, -100 = all killed)
Common to all, as to conditions: 10 µM unless noted

Take `CCCCCCC/C=C/[C@H]1O[C@]2(O)C(=O)C=C3C[C@@H](O[C@@H]4O[C@H](CO)[C@@H](O)C(O)[C@@H]4O)C[C@@H]3[C@H]2C=C1C` (some centres undefined): the growth in the experiment with HCT-15 colon is -25% (active); with HT29 colon, -12.2% (active); in the experiment on SNB-75 CNS, 48.4%; in the experiment on SNB-19 CNS it was 13%; with U251 CNS it was -60.5% (active); in the experiment with PC-3 prostate it was -26.8% (active). Also, the growth with SK-MEL-5 melanoma is 6.77% (active); in the experiment with UACC-62 melanoma, -52.4% (active); with LOX IMVI melanoma, -76.1% (active); in the experiment with SK-MEL-28 melanoma, -26% (active); in the experiment on SK-MEL-2 melanoma it was -28.5% (active); with EKVX NSCLC, 72.4%. Further, the growth with SN12C renal was 1.69% (active); with UO-31 renal it was -88.1% (active); in the experiment with TK-10 renal, 4.93% (active); with ACHN renal it was -4.43% (active); with A498 renal, 71.2%; in the experiment with CCRF-CEM leukemia, 9.27% (active). Further, in the experiment with MOLT-4 leukemia, the growth was -6.66% (active).
On to `CNC(=O)NCC1OC(n2cnc3c(NC(=O)Nc4ccccc4)ncnc32)C(O[Si](C)(C)C(C)(C)C)C1O[Si](C)(C)C(C)(C)C` (centres undefined), for which the growth with HCT-15 colon was 21.3%; with HT29 colon, -67.7% (active); in the experiment on SNB-75 CNS, 45.8%; with SNB-19 CNS, 76.1%; with U251 CNS, 17.2%; in the experiment with PC-3 prostate, 7.78% (active). The growth was 48.2% in the experiment with SK-MEL-5 melanoma; 41.9% in the experiment with UACC-62 melanoma; 13.3% in the experiment on LOX IMVI melanoma; 60% in the experiment with SK-MEL-28 melanoma; 56.7% with SK-MEL-2 melanoma; 23.4% in the experiment on EKVX NSCLC. The growth in the experiment with SN12C renal was -79.3% (active); in the experiment with UO-31 renal it was 48.3%; with TK-10 renal it was 34.2%; with ACHN renal, 20.5%; in the experiment with CAKI-1 renal, 59.5%; with MOLT-4 leukemia, 24.1%.
On to `COc1ccc2c(c1)c(CC(=O)NCCOCCOCC(=O)Nc1ccc(OC)c(C(N)=O)c1O)c(C)n2C(=O)c1ccc(Cl)cc1`, for which the growth in the experiment with HCT-15 colon is 95.5%; with HT29 colon, 102%; with SNB-75 CNS, 89.6%; with SNB-19 CNS, 106%; with U251 CNS, 93.3%; in the experiment on PC-3 prostate it was 74.6%. Moreover, the growth with SK-MEL-5 melanoma is 96.6%; in the experiment with UACC-62 melanoma it was 98.8%; in the experiment on LOX IMVI melanoma it was 90%; with SK-MEL-28 melanoma, 119%; in the experiment with SK-MEL-2 melanoma, 89%; in the experiment with EKVX NSCLC, 94.4%. Besides, the growth was 101% in the experiment with SN12C renal; 74.4% with UO-31 renal; 100% with TK-10 renal; 109% in the experiment with ACHN renal; 86.6% in the experiment on A498 renal; 107% in the experiment with CCRF-CEM leukemia. Also, the growth in the experiment with MOLT-4 leukemia is 74.7%.
For `Cc1ccc(C(=O)Nc2ccccc2C(=O)N/N=C(\c2ccccc2)c2ccccn2)cc1`, the growth is 29.1% in the experiment on HCT-15 colon; 24.9% in the experiment on HT29 colon; 22.1% in the experiment with SNB-75 CNS; 26.2% in the experiment with SNB-19 CNS; 22.6% in the experiment on U251 CNS; 33.1% with PC-3 prostate. Besides, the growth in the experiment with SK-MEL-5 melanoma is -4.18% (active); in the experiment on UACC-62 melanoma, 5.33% (active); in the experiment on LOX IMVI melanoma, 5.79% (active); in the experiment with SK-MEL-28 melanoma, 32.4%; with SK-MEL-2 melanoma it was 41.4%; in the experiment on EKVX NSCLC it was 13.1%. For the same compound, the growth with SN12C renal was 28.9%; with UO-31 renal, 3.57% (active); with TK-10 renal, 47.2%; in the experiment with ACHN renal, 15.1%; in the experiment on CAKI-1 renal, 10.5%; with MOLT-4 leukemia, 15.8%.
Consider `Cc1ccc(O)c(C(=O)O)c1`, for which the growth was 104% in the experiment with HCT-15 colon; 102% in the experiment with HT29 colon; 107% in the experiment with SNB-75 CNS; 109% with SNB-19 CNS; 92.6% in the experiment on U251 CNS; 104% with PC-3 prostate. Moreover, the growth was 105% with SK-MEL-5 melanoma; 104% with UACC-62 melanoma; 101% with LOX IMVI melanoma; 114% with SK-MEL-28 melanoma; 109% with SK-MEL-2 melanoma; 118% with EKVX NSCLC. For the same compound, the growth in the experiment with SN12C renal was 104%; in the experiment on UO-31 renal, 94%; in the experiment on TK-10 renal, 72.7%; with ACHN renal, 106%; with A498 renal, 99.9%; in the experiment on CCRF-CEM leukemia, 98.1%. Moreover, the growth in the experiment with MOLT-4 leukemia was 97.7%.
With `OC(c1ccccc1)c1ccccn1` (centres undefined), the growth in the experiment with HCT-15 colon was 105%; in the experiment on HT29 colon it was 89.3%; in the experiment on SNB-75 CNS, 86.5%; in the experiment on SNB-19 CNS it was 100%; with U251 CNS it was 96.1%; in the experiment on PC-3 prostate, 89.9%. The growth is 101% with SK-MEL-5 melanoma; 103% in the experiment on UACC-62 melanoma; 103% with LOX IMVI melanoma; 107% with SK-MEL-28 melanoma; 104% with SK-MEL-2 melanoma; 98.8% in the experiment with EKVX NSCLC. Further, the growth is 99.6% in the experiment with SN12C renal; 93.1% in the experiment with UO-31 renal; 99.3% in the experiment with TK-10 renal; 108% in the experiment on ACHN renal; 98.5% in the experiment on A498 renal; 88.7% with CCRF-CEM leukemia. For the same compound, in the experiment with MOLT-4 leukemia, the growth was 96.8%.
On to `COc1ccccc1N1CCN(C(=O)c2ccc3nc(NC(=O)c4ccc(NCCc5ccccc5)c([N+](=O)[O-])c4)sc3c2)CC1`, for which the growth with HCT-15 colon is 81.5%; in the experiment on HT29 colon, 83.4%; with SNB-75 CNS, 91.4%; in the experiment on SNB-19 CNS, 95.2%; in the experiment on U251 CNS, 86.4%; in the experiment on PC-3 prostate, 77.9%. Also, the growth with SK-MEL-5 melanoma is 84.4%; in the experiment with UACC-62 melanoma it was 71.8%; in the experiment with LOX IMVI melanoma, 81.6%; in the experiment with SK-MEL-28 melanoma it was 91.5%; in the experiment on SK-MEL-2 melanoma it was 93.4%; in the experiment with EKVX NSCLC it was 89%. Besides, the growth is 77.2% in the experiment with SN12C renal; 60.1% in the experiment on UO-31 renal; 90.6% in the experiment on ACHN renal; 73.4% in the experiment on CAKI-1 renal; 79.6% with A498 renal; 77.6% with CCRF-CEM leukemia. Moreover, in the experiment with MOLT-4 leukemia, the growth was 95.4%.
With `CCOC(=O)N1CCc2c(sc3nc4nc[nH]n4c(=O)c23)C1`, the growth is 102% in the experiment on HCT-15 colon; 100% with HT29 colon; 89.4% with SNB-75 CNS; 106% with SNB-19 CNS; 100% with U251 CNS; 92.7% in the experiment with PC-3 prostate. Also, the growth in the experiment on SK-MEL-5 melanoma is 104%; with UACC-62 melanoma it was 98.8%; with LOX IMVI melanoma, 94.6%; in the experiment on SK-MEL-28 melanoma, 115%; with SK-MEL-2 melanoma, 96.6%; with EKVX NSCLC, 92.4%. Moreover, the growth with SN12C renal was 97.3%; with UO-31 renal, 81.9%; with TK-10 renal it was 105%; in the experiment on A498 renal, 82.3%; in the experiment with CCRF-CEM leukemia, 97.8%; with MOLT-4 leukemia it was 100%.

The record behind these values is PubChem BioAssay (NCI).
